# Measurements as given in the supplement of paper PMC10037445.
# Where “and” joins values, the source holds several entries; their conditions need not be identical. Identical values can stand only once. The full ranking holds about 2,900 compounds; the median of “NF-kB SEAP reporter activity, fold change vs agonist alone” is about 0.99, and the highest 2% start at about 2.6. What follows is part of a selection rich in the highest values, with near analogues and random picks from the rest.
# Assays:
# RAW-Dual [1] = assay: NF-kB SEAP reporter activity, fold change vs agonist alone; higher = enhanced NF-kB activity; conditions: cytotoxicity flag (confluency mask): not cytotoxic
# Procedure, shortened: (§1)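 Reporter activity is given as fold change relative to agonist-alone wells. To measure it, 50 nL of library stock was pin-tooled onto RAW-Dual macrophages (50,000 cells/well, DMEM, 384-well plates), a PRR agonist followed 1 h later, and cells stayed at 37 °C, 5% CO2. Twenty hours on, supernatant was assayed for IRF (QuantiLuc luminescence) and NF-κB (QuantiBlue, 620 nm absorbance), and wells under 70% of agonist-control IncuCyte confluency in both mask sets were marked cytotoxic.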
# RAW-Dual [2] = assay: NF-kB SEAP reporter activity, fold change vs agonist alone; cytotoxicity flag (confluency mask): not cytotoxic; higher = enhanced NF-kB activity
# Procedure, shortened: as §1
# [3] = agonist: ODN 1826 (TLR9) 0.5 ug/mL
# [4] = agonist: Pam2CSK4 (TLR2/6) 0.1 ug/mL
# [5] = agonist: Pam3CSK4 (TLR2/1) 0.1 ug/mL
# [6] = library stock concentration (final ~1000-fold dilution): 10 mM, agonist: Imiquimod (TLR7) […]
# [7] = library stock concentration (final ~1000-fold dilution): 10 mM, agonist: MPLA (TLR4) […]
smiles,measurement,setting,value
N#Cc1ncccn1,NF-kB SEAP reporter activity,"RAW-Dual [1]; library stock concentration (final ~1000-fold dilution): 2 mM, agonist: Imiquimod (TLR7) […]",1
same,NF-kB SEAP reporter activity,"RAW-Dual [1]; library stock concentration (final ~1000-fold dilution): 2 mM, agonist: MPLA (TLR4) […]",1
O.c1cnc2c(c1)ccc1cccnc12 (library stock concentration (final ~1000-fold dilution): 10 mM),NF-kB SEAP reporter activity,RAW-Dual [2]; agonist: LPS (TLR4) 0.1 ug/mL,2.48
same,NF-kB SEAP reporter activity,RAW-Dual [2]; [3],1.17
same,NF-kB SEAP reporter activity,RAW-Dual [2]; [4],1.44
same,NF-kB SEAP reporter activity,RAW-Dual [2]; [5],2.06
O=C(O)c1ccc(O)c2ncccc12,NF-kB SEAP reporter activity,RAW-Dual [1]; [6],1.05
same,NF-kB SEAP reporter activity,RAW-Dual [1]; [7],1.03
O.c1cnc2c(c1)ccc1cccnc12,NF-kB SEAP reporter activity,RAW-Dual [1]; [6],2.78
same,NF-kB SEAP reporter activity,RAW-Dual [1]; [7],2.1
O=C(O)c1ccc(O)c2ncccc12 (library stock concentration (final ~1000-fold dilution): 10 mM),NF-kB SEAP reporter activity,RAW-Dual [2]; agonist: LPS (TLR4) 0.1 ug/mL,1.21
same,NF-kB SEAP reporter activity,RAW-Dual [2]; [3],1.04
same,NF-kB SEAP reporter activity,RAW-Dual [2]; [4],0.998
same,NF-kB SEAP reporter activity,RAW-Dual [2]; [5],1.4
N#Cc1ncccn1 (library stock concentration (final ~1000-fold dilution): 2 mM),NF-kB SEAP reporter activity,RAW-Dual [2]; agonist: LPS (TLR4) 0.1 ug/mL,1.32
same,NF-kB SEAP reporter activity,RAW-Dual [2]; [3],1.02
same,NF-kB SEAP reporter activity,RAW-Dual [2]; [4],1.09
same,NF-kB SEAP reporter activity,RAW-Dual [2]; [5],1.05
CCn1cc(C(=O)O)c(=O)c2cc(F)c(N3CCN(C)CC3)cc21.CS(=O)(=O)O.O.O (library stock concentration (final ~1000-fold dilution): 10 mM),NF-kB SEAP reporter activity,RAW-Dual [2]; agonist: LPS (TLR4) 0.1 ug/mL,1.38
same,NF-kB SEAP reporter activity,RAW-Dual [2]; [3],0.867
same,NF-kB SEAP reporter activity,RAW-Dual [2]; [4],1.01
same,NF-kB SEAP reporter activity,RAW-Dual [2]; [5],1.01
CCn1cc(C(=O)O)c(=O)c2cc(F)c(N3CCN(C)CC3)cc21.CS(=O)(=O)O.O.O,NF-kB SEAP reporter activity,RAW-Dual [1]; [6],0.752
same,NF-kB SEAP reporter activity,RAW-Dual [1]; [7],0.814
Cl.Cl.OC(CN1CCN(c2cccc(Cl)c2)CC1)C(c1ccccc1)c1ccccc1 (centres undefined) (library stock concentration (final ~1000-fold dilution): 10 mM),NF-kB SEAP reporter activity,RAW-Dual [2]; agonist: LPS (TLR4) 0.1 ug/mL,0.841
same,NF-kB SEAP reporter activity,RAW-Dual [2]; [3],1.02
same,NF-kB SEAP reporter activity,RAW-Dual [2]; [4],0.761
same,NF-kB SEAP reporter activity,RAW-Dual [2]; [5],0.956
Cl.Cl.OC(CN1CCN(c2cccc(Cl)c2)CC1)C(c1ccccc1)c1ccccc1 (centres undefined),NF-kB SEAP reporter activity,RAW-Dual [1]; [6],1.33
same,NF-kB SEAP reporter activity,RAW-Dual [1]; [7],1.04
CC(=O)OC1CC2CCC3C(CCC4(C)C3CC([N+]3(C)CCCCC3)C4OC(C)=O)C2(C)CC1N1CCCCC1 (centres undefined) (library stock concentration (final ~1000-fold dilution): 10 mM),NF-kB SEAP reporter activity,RAW-Dual [2]; agonist: LPS (TLR4) 0.1 ug/mL,1.04
same,NF-kB SEAP reporter activity,RAW-Dual [2]; [3],1.02
same,NF-kB SEAP reporter activity,RAW-Dual [2]; [4],0.945
same,NF-kB SEAP reporter activity,RAW-Dual [2]; [5],1.01
CC(=O)OC1CC2CCC3C(CCC4(C)C3CC([N+]3(C)CCCCC3)C4OC(C)=O)C2(C)CC1N1CCCCC1 (centres undefined),NF-kB SEAP reporter activity,RAW-Dual [1]; [6],0.939
same,NF-kB SEAP reporter activity,RAW-Dual [1]; [7],0.965
CCOC(=O)/C=C/c1ccc(O)c(O)c1 (library stock concentration (final ~1000-fold dilution): 10 mM),NF-kB SEAP reporter activity,RAW-Dual [2]; agonist: LPS (TLR4) 0.1 ug/mL,0.633 and 0.814
same,NF-kB SEAP reporter activity,RAW-Dual [2]; [3],0.407 and 0.651
same,NF-kB SEAP reporter activity,RAW-Dual [2]; [4],0.658 and 0.524
same,NF-kB SEAP reporter activity,RAW-Dual [2]; [5],0.563 and 0.481
NS(=O)(=O)NCCNc1nonc1C(=Nc1ccc(F)c(Br)c1)NO (library stock concentration (final ~1000-fold dilution): 10 mM),NF-kB SEAP reporter activity,RAW-Dual [2]; agonist: LPS (TLR4) 0.1 ug/mL,1.01
same,NF-kB SEAP reporter activity,RAW-Dual [2]; [3],0.936
same,NF-kB SEAP reporter activity,RAW-Dual [2]; [4],0.922
same,NF-kB SEAP reporter activity,RAW-Dual [2]; [5],0.961
NS(=O)(=O)NCCNc1nonc1C(=Nc1ccc(F)c(Br)c1)NO,NF-kB SEAP reporter activity,RAW-Dual [1]; [6],0.862
same,NF-kB SEAP reporter activity,RAW-Dual [1]; [7],0.907
CCN(CC)C(=O)Nc1ccc(OCC(O)CNC(C)(C)C)c(C(C)=O)c1.Cl (centres undefined),NF-kB SEAP reporter activity,RAW-Dual [1]; [6],2.4
same,NF-kB SEAP reporter activity,RAW-Dual [1]; [7],2.24
CCCC(=O)Nc1ccc(OCC(O)CNC(C)C)c(C(C)=O)c1.Cl (centres undefined) (library stock concentration (final ~1000-fold dilution): 10 mM),NF-kB SEAP reporter activity,RAW-Dual [2]; agonist: LPS (TLR4) 0.1 ug/mL,1.54
same,NF-kB SEAP reporter activity,RAW-Dual [2]; [3],1.08
same,NF-kB SEAP reporter activity,RAW-Dual [2]; [4],1.11
same,NF-kB SEAP reporter activity,RAW-Dual [2]; [5],1.16
CCN(CC)C(=O)Nc1ccc(OCC(O)CNC(C)(C)C)c(C(C)=O)c1.Cl (centres undefined) (library stock concentration (final ~1000-fold dilution): 10 mM),NF-kB SEAP reporter activity,RAW-Dual [2]; agonist: LPS (TLR4) 0.1 ug/mL,3.5
same,NF-kB SEAP reporter activity,RAW-Dual [2]; [3],2.46
same,NF-kB SEAP reporter activity,RAW-Dual [2]; [4],1.6
same,NF-kB SEAP reporter activity,RAW-Dual [2]; [5],3.15
CCCC(=O)Nc1ccc(OCC(O)CNC(C)C)c(C(C)=O)c1.Cl (centres undefined),NF-kB SEAP reporter activity,RAW-Dual [1]; [6],1
same,NF-kB SEAP reporter activity,RAW-Dual [1]; [7],1.08
CC(C)(C)NCC(O)COc1cccc2c1CCC(=O)N2.Cl (centres undefined),NF-kB SEAP reporter activity,RAW-Dual [1]; [6],1.02
same,NF-kB SEAP reporter activity,RAW-Dual [1]; [7],1.07
CC(C)(C)NCC(O)COc1cccc2c1CCC(=O)N2.Cl (centres undefined) (library stock concentration (final ~1000-fold dilution): 10 mM),NF-kB SEAP reporter activity,RAW-Dual [2]; agonist: LPS (TLR4) 0.1 ug/mL,1.11
same,NF-kB SEAP reporter activity,RAW-Dual [2]; [3],1.05
same,NF-kB SEAP reporter activity,RAW-Dual [2]; [4],1.04
same,NF-kB SEAP reporter activity,RAW-Dual [2]; [5],1.11
